Screening data as filed in PubChem.
MsrA act = bovine methionine sulfoxide reductase A activation; purified bovine MsrA, absorbance read-out; activation, % at 10.6 µM; actives 0.3% (n = 360,000); in the data active = activation above about 7.5%;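 also: 0% = vehicle and 100% = reference activator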
SMARCA2 activ = increases SMARCA2 function in MMTV reporter cells; MG213 cells, MMTV-luciferase reporter, dexamethasone, overnight; activation, % at 9.1 µM; actives 1% (n = 370,000); in the data active = activation above about 7.8%;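 also: 0% = vehicle wells and 100% = reference activator wells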
proKLK7 act = activators of human kallikrein-7 zymogen. P49862. purified proKLK7, EDANS-DABCYL substrate fluorescence; 100% is mature enzyme control, 0% vehicle. activation, % at 7 µM. actives 0.9% (n = 370,000);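 active = activation above the mean of all tested compounds plus 3 SD, computed per campaign excluding outliers beyond control limits, cut at about 13% in these data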
Target sequence (P49862 whole entry, looked up): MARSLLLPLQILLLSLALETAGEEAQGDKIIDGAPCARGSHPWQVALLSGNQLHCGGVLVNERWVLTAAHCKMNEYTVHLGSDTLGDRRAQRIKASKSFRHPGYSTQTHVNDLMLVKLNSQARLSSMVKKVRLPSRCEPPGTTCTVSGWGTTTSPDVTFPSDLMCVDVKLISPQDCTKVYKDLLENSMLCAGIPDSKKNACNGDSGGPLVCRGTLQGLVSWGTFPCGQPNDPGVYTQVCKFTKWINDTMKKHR
MsrA inhibitor = inhibits bovine methionine sulfoxide reductase A | purified bovine MsrA, absorbance read-out | inhibition, % at 15.5 µM | actives 0.75% (n = 360,000) | AID 651718; in the data active = inhibition above about 4.5%;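 also: 0% = vehicle wells with enzyme and 100% = reference inhibitor wells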
KLK7 act conf = proKLK7 activation, confirmation; shares compounds with proKLK7 act; purified proKLK7, EDANS-DABCYL substrate fluorescence; scaled: vehicle 0, mature enzyme 100; activation, % at 7 µM; actives 68% (n = 3,200);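 active = activation, as change over the incubation, above the mean of all tested compounds plus 3 SD, cut at about 13% in these data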
EDANS-DABCYL int = optically interferes with EDANS-DABCYL signal, flagging KLK7 hits | EDANS-DABCYL substrate fluorescence interference, no enzyme, 4 h; solvent 0%, active enzyme control 100% | shares compounds with proKLK7 act | AID 686952 | activation, % at 7 µM | actives 80% (n = 3,200);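 active = activation above the all-compound mean plus 3 SD, ignoring values outside control-based bounds, cut at about 4.8% in these data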;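 also: value is the 4 h activation minus the activation read at time zero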
K7 EDANS ctr = counter-screen for kallikrein-7 activators: EDANS-DABCYL interference, dose response | shares compounds with proKLK7 act | EDANS-DABCYL peptide fluorescence interference, no enzyme | EC50, µM | actives 20% (n = 250) | AID 720493;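 active = compounds that raise the fluorescence signal in this interference counterscreen, with EC50 at or below 10 µM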;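 also: intact quenched peptide substrate alone read at 355 nm excitation and 520 nm emission; signal is fluorescence gain from T0 to T4 after four hours at room temperature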
An asterisk follows results filed as active. Shown are actives, neighbours in structure and some others; about 2.8% of the full set was active somewhere.

What do the screens show for `C#CCNC(=O)c1cc2cccnc2nc1N`?
SMARCA2 activ: 2.6; proKLK7 act: 18.0*; MsrA inhibitor: 1.6; KLK7 act conf: 46.4*; EDANS-DABCYL int: 45.3*

What do the screens show for `COC(=O)C1=CN(C2CC2)C=C(C(=O)OC)C1c1ccc(C(=O)OC)cc1`?
MsrA act: -3.1; SMARCA2 activ: 7.3; proKLK7 act: 3.5; MsrA inhibitor: 1.0

What do the screens show for `Fc1ccccc1N1CCN(C(c2ccnc3ccccc23)c2nnnn2-c2ccc3c(c2)OCCO3)CC1` (stereo not given)?
MsrA act: -3.4; SMARCA2 activ: -4.2; proKLK7 act: -0.3; MsrA inhibitor: 0.0

What do the screens show for `N=c1c(C(=O)NCCc2ccccc2)cc2c(=O)n3ccccc3nc2n1CCCN1CCOCC1`?
MsrA act: -0.8; SMARCA2 activ: 1.6; proKLK7 act: 29.2*; MsrA inhibitor: 0.1; KLK7 act conf: 7.9; EDANS-DABCYL int: 7.7*

How did Cn1c(=O)c2cc(NC(=O)CC(C)(C)C)ccc2n1-c1ccccc1F do in these assays?
MsrA act: -4.7; SMARCA2 activ: 5.1; proKLK7 act: 15.5*; MsrA inhibitor: 0.8; KLK7 act conf: -5.8; EDANS-DABCYL int: -16.3

Results for Cc1cccn2c(=O)c3cc(C(=O)NC4CCCC4)c(=N)n(CCCN4CCOCC4)c3nc12 ?
MsrA act: -0.6; SMARCA2 activ: -1.1; proKLK7 act: 34.7*; MsrA inhibitor: 0.3; KLK7 act conf: 9.1; EDANS-DABCYL int: 12.2*

How did CCOC(=O)c1cc2nc(-c3ccco3)cc(C(F)(F)F)n2n1 do in these assays?
MsrA act: 0.4; SMARCA2 activ: 2.1; proKLK7 act: 19.4*; MsrA inhibitor: 1.2; KLK7 act conf: 0.3; EDANS-DABCYL int: -2.0

Results for CCCCC(=O)N(C)c1c(C)nc2ccc(C(=O)N3CCNC(=O)C3)cn12 ?
MsrA act: -1.9; SMARCA2 activ: 1.2; proKLK7 act: 0.4; MsrA inhibitor: -1.1

What do the screens show for `O=C(NCc1cccc2ccccc12)C1CCCN(c2nc3ccccc3o2)C1` (stereo not given)?
SMARCA2 activ: -0.2; proKLK7 act: -0.1

What do the screens show for `COc1ccc(C2CC(=O)C(c3cccc(F)c3)=CN2Cc2ccccc2)cc1` (stereo not given)?
SMARCA2 activ: 0.4; proKLK7 act: 0.4; MsrA inhibitor: 0.5

What do the screens show for `Cc1ccc(N(CC(=O)NCCc2ccccc2)C(=O)c2csnn2)cc1`?
MsrA act: -3.4; SMARCA2 activ: -1.8; proKLK7 act: 0.9; MsrA inhibitor: 0.7

How did COc1ccc(-n2c(SCC(=O)Nc3ccccc3-c3ccccc3)nnc2-c2ccccc2)cc1 do in these assays?
SMARCA2 activ: -5.6; proKLK7 act: -0.4

What do the screens show for `Cc1oc2c(C)c3oc(=O)c(CCC(=O)NCCCCCC(=O)O)c(C)c3cc2c1C`?
MsrA act: -1.9; SMARCA2 activ: 0.6; proKLK7 act: 20.6*; MsrA inhibitor: 0.5; KLK7 act conf: 13.9*; EDANS-DABCYL int: 9.3*; K7 EDANS ctr: >69.5

Results for Cc1cc(=O)oc2cc(OC(=O)C3CCN(C(=O)c4ccc(F)cc4)CC3)ccc12 ?
MsrA act: -3.1; SMARCA2 activ: -1.7; proKLK7 act: 13.7*; MsrA inhibitor: -0.3; KLK7 act conf: 427.4*; EDANS-DABCYL int: 377.6*

Results for Cc1cc(NCCN2CCOCC2)n2c(nc3ccccc32)c1C#N ?
MsrA act: -2.8; SMARCA2 activ: -1.9; proKLK7 act: 16.0*; MsrA inhibitor: 0.0; KLK7 act conf: -97.2; EDANS-DABCYL int: -170.0

Results for COc1cc2cnc(-c3ccccc3)c(-c3cc(OC)c(OC)c(OC)c3)c2cc1OC ?
MsrA act: -2.8; SMARCA2 activ: 0.1; proKLK7 act: -1.0; MsrA inhibitor: 0.9

How did COc1ccc(C2Nc3ccccc3C(=O)N2NS(=O)(=O)c2ccccc2)c(OC)c1 (stereo not given) do in these assays?
MsrA act: -5.3; SMARCA2 activ: -3.3; proKLK7 act: 17.8*; MsrA inhibitor: 1.7; KLK7 act conf: 35.1*; EDANS-DABCYL int: 31.9*

How did Cc1ccccc1-c1cc2nc(Oc3cccc(F)c3)n(C)c(=O)c2s1 do in these assays?
MsrA act: -1.1; SMARCA2 activ: -4.2; proKLK7 act: 0.3; MsrA inhibitor: -0.7

What do the screens show for `CCCCN(C)C(=O)c1ccc2c(c1)NC(=O)C(C)(C)O2`?
SMARCA2 activ: -3.0; proKLK7 act: 0.2

What do the screens show for `O=C1C=C(N2CCOCC2)c2cccc3cccc1c23`?
MsrA act: -10.8; SMARCA2 activ: -5.6; proKLK7 act: 26.9*; MsrA inhibitor: 2.4; KLK7 act conf: -0.4; EDANS-DABCYL int: 0.7

What do the screens show for `CCN1C[C@@H]2[C@@H]3C(=O)N(Cc4ccccc4)C(=O)[C@@H]3[C@](C)(C1=O)N2C(=O)c1ccccc1`?
MsrA act: -1.3; SMARCA2 activ: -0.4; proKLK7 act: 0.2; MsrA inhibitor: -1.1

How did COC(=O)CC(=O)CSc1nc2c(cc1C#N)CCC2 do in these assays?
MsrA act: -4.9; SMARCA2 activ: -3.0; proKLK7 act: 8.5; MsrA inhibitor: 2.3

Results for CCC(=O)c1cc2c(C)cc(=O)oc2c(C)c1OC(C)=O ?
MsrA act: -3.5; SMARCA2 activ: 5.0; proKLK7 act: 452.5*; MsrA inhibitor: 0.8; KLK7 act conf: 803.8*; EDANS-DABCYL int: 771.8*

What do the screens show for `C[C@H](CO)N1C[C@H](C)[C@H](CN(C)C(=O)NC2CCCCC2)Oc2cc(-c3cccnc3)ccc2S1(=O)=O`?
MsrA act: -2.0; SMARCA2 activ: -1.1; proKLK7 act: -0.2; MsrA inhibitor: 0.5

What do the screens show for `CC(C)(C)c1ccc(CN2N=Nc3ccccc3S2(=O)=O)cc1`?
MsrA act: -7.9; SMARCA2 activ: 0.0; proKLK7 act: 20.6*; MsrA inhibitor: 1.1; KLK7 act conf: -0.1; EDANS-DABCYL int: 1.5

What do the screens show for `O=C(Nc1ccccn1)N1CCOCC1`?
MsrA act: -2.4; SMARCA2 activ: -1.5; proKLK7 act: 0.6; MsrA inhibitor: -0.8

What do the screens show for `CCOC(=O)CCCNC(=O)COC(=O)c1cc2ccccc2cc1O`?
MsrA act: -15.3; SMARCA2 activ: -7.1; proKLK7 act: 25.0*; MsrA inhibitor: 1.1; KLK7 act conf: 18.8*; EDANS-DABCYL int: 19.2*

How did COc1ccc2c(C(c3ccccc3O)C3CCCN3S(=O)(=O)c3ccc(C)cc3)cn(C)c2c1 (stereo not given) do in these assays?
SMARCA2 activ: -0.6; proKLK7 act: -0.9
